Measured values taken from PMC4336329 (PLoS ONE, 2015).
In all, about 310,000 compounds went through this assay and about 14,000 (4.5%) showed an effect of 50% or more. The effect is printed as a negative number. Shown is part of a subset that was picked to be rich in strong results.

The molecules below were run against human ether-à-go-go-related gene (hERG) potassium channel (human, UniProt Q12809) (assay: primary screen, population patch clamp on CHO cells stably expressing hERG; higher = less effect of the substance).
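Also: peak tail current of the secondary pulse compared with the same well before compound.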

human ether-à-go-go-related gene (hERG) potassium channel, sequence (Q12809 whole entry, looked up): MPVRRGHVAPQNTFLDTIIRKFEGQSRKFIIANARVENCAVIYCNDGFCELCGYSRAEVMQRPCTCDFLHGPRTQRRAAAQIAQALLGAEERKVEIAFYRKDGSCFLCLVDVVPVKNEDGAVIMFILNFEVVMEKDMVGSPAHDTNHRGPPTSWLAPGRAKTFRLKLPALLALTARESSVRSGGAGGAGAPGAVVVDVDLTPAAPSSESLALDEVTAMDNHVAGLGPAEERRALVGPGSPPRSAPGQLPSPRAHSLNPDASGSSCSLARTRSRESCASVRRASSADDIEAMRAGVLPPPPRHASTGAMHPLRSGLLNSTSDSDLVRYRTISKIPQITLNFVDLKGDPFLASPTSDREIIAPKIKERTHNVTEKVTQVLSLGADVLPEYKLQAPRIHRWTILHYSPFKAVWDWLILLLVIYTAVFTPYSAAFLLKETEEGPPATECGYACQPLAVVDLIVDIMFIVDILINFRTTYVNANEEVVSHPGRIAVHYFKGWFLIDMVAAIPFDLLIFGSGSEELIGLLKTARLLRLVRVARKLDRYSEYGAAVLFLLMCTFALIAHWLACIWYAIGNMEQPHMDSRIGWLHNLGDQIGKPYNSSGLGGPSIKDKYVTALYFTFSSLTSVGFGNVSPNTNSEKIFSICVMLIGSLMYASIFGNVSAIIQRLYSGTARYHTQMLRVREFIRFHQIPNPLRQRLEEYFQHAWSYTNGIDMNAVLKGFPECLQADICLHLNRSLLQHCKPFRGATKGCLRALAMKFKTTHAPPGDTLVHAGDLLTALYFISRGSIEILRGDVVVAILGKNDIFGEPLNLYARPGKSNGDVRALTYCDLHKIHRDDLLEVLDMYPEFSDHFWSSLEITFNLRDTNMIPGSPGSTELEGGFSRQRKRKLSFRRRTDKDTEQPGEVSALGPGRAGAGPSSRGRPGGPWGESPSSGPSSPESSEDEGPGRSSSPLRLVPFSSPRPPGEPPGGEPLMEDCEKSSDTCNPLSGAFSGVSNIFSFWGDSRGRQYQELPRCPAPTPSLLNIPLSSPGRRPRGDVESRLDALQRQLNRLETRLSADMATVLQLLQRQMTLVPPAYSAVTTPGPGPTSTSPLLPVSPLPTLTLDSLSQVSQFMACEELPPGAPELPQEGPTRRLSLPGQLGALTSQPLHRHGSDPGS

| Structure (SMILES) | hERG current change (%, negative = inhibition) at 10uM |
| --- | --- |
| CC(C)CN1CCC(=O)N([C@H](COc2ccccc2)c2ccccc2)CC1 | -75.3% |
| CCCC[n+]1c(-c2ccc(Cl)cc2Cl)csc1Nc1ccccc1.[Cl-] | -6.7% |
| NS(=O)(=O)c1ccc(NC(=O)CN2CCN(S(=O)(=O)/C=C/c3ccccc3)CC2)cc1 | -9.04% |
| O=C1CCCCC1Sc1nnc(Nc2ccccc2)s1 (stereo not drawn) | -7.47% |
| O=C(NCCc1ccccn1)c1ccc(OC(F)F)cc1 | -24.7% |
| O=C(NCc1ccc(Cl)cc1)C1C2C=CC3(CN(Cc4cccnc4)C(=O)C13)O2 (stereo not drawn) | -7.1% |
| Oc1nc(-c2ccc(Br)cc2)n2ccncc12 | -8.14% |
| CN(C)c1nc(N)c([N+](=O)[O-])c(NCC2CCCO2)n1 (stereo not drawn) | 7.07% |
| C/C(=N\NC(=O)c1nnn(-c2nonc2N)c1CSc1ccc(C)cc1)c1ccco1 | -9.04% |
| CCN(CC)CCNC(=O)CCc1c(C)nc2c(c(C)nn2-c2ccc(C)cc2)c1C | -55.4% |
| CNc1ccc(C2(O)C(=O)c3ccccc3C2=O)cc1 | -66.1% |
| CCOC(=O)c1c(CN2CCN(C)CC2)n(C)c2cc(Br)c(OC)cc12 | -50.4% |
| CCCOc1ccc(-c2nc(N3CCN(CC)CC3)c3ccccc3n2)cc1 | -17.3% |
| CCN(CC(=O)NCc1ccco1)S(=O)(=O)c1ccc(OC)cc1 | 3.31% |
| O/N=C/c1ccccc1OCc1ccc(Cl)cc1 | 5.5% |
| COc1ccc(C(CNC(=O)c2cc3ccccc3o2)N2CCCC2)cc1 (stereo not drawn) | -38.6% |
| CCOC(=O)c1c(NC(=O)CSc2nnc(CN3CCOCC3)n2C)sc2c1CCCC2 | -30% |
| CCC(C)NC(=O)c1cn(CCOC)c(=O)c2c1c1ccccc1n2C (stereo not drawn) | 20.4% |
| CC(CN1CCC(n2nccc2NC(=O)c2ccccc2Cl)CC1)c1ccccc1 (stereo not drawn) | -68.9% |
| COc1cccc(C(=O)Nc2cccc(-c3nnc(-c4ccccc4)o3)c2)c1 | -4.18% |
| Cc1ccc(C)c(NC(=S)N(CCc2ccncc2)C(C)C)c1 | -42.1% |
| O=C(O)c1ccc(NC(=S)N2CCCCC2)cc1 | 19.8% |
| CC(C)c1ccc(NC(=O)COC(=O)c2cc(=O)[nH]c3ccccc23)cc1 | -8.12% |
| CC1=NN(Cc2ccccc2)C(=O)C1 | -0.313% |
